{"source": "ChEMBL document CHEMBL1961873", "about": "“Compounds: GSK PKIS; Assays: Nanosyn kinase panel” (2012)", "key": {"[1]": {"target": "T1, Inhibitor of nuclear factor kappa-B kinase subunit epsilon (Homo sapiens) (UniProt Q14164)", "T1 sequence (whole entry)": "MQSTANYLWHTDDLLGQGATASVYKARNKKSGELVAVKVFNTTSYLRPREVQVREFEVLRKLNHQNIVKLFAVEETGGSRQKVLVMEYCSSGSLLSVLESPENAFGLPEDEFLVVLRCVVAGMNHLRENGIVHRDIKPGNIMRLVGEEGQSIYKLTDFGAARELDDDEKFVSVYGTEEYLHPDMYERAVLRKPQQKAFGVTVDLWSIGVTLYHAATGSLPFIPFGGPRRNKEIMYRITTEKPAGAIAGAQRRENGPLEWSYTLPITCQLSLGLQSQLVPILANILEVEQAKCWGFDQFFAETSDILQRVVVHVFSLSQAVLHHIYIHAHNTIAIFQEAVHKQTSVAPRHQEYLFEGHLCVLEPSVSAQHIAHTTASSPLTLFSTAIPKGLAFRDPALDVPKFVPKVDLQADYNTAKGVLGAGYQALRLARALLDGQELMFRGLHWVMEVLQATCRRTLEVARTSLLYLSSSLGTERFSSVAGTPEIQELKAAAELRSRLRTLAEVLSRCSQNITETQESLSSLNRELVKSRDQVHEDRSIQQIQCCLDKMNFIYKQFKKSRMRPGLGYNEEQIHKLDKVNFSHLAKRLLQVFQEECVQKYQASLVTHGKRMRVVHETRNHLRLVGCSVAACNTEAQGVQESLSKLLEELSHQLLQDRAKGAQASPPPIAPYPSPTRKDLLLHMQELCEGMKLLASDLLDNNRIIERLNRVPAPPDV", "settings": "at 1 µM"}, "[2]": {"target": "T2, Serine/threonine-protein kinase Nek1 (Homo sapiens) (UniProt Q96PY6)", "T2 sequence (whole entry)": "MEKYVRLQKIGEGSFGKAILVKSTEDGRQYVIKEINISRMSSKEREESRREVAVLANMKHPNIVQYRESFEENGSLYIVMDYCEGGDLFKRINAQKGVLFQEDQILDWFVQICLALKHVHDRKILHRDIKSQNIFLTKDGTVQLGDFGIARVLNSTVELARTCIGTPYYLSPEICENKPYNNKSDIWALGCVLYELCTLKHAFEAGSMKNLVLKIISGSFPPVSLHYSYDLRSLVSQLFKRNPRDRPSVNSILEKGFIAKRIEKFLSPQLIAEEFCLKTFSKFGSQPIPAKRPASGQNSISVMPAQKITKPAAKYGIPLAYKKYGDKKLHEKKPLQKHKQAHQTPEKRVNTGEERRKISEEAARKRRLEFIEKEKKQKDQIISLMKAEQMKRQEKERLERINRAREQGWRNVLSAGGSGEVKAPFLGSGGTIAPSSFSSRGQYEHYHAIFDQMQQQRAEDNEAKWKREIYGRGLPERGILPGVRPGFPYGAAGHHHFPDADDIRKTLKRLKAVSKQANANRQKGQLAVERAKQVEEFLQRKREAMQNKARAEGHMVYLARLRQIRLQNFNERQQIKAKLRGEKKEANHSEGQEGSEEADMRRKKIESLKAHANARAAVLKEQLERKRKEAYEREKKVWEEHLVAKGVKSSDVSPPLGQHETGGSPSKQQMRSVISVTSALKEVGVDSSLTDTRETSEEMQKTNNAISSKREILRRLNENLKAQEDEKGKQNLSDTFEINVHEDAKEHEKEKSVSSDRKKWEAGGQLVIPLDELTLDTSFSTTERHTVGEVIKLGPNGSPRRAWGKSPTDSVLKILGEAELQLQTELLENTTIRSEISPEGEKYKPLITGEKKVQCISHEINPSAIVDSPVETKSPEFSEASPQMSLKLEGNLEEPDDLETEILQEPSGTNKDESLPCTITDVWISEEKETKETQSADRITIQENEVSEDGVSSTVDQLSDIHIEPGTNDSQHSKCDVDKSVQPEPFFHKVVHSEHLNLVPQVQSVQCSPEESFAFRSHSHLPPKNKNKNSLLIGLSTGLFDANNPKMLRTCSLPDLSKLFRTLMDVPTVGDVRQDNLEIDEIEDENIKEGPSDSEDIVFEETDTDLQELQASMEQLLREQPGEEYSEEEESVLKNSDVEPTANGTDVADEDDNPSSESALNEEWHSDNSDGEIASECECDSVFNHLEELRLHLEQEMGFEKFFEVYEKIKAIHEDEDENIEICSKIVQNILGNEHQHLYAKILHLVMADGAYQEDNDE", "settings": "at 0.1 µM"}, "[3]": {"target": "T2, Serine/threonine-protein kinase Nek1 (Homo sapiens)", "settings": "at 1 µM"}, "[4]": {"target": "T3, Serine/threonine-protein kinase Nek2 (Homo sapiens) (UniProt P51955)", "T3 sequence (whole entry)": "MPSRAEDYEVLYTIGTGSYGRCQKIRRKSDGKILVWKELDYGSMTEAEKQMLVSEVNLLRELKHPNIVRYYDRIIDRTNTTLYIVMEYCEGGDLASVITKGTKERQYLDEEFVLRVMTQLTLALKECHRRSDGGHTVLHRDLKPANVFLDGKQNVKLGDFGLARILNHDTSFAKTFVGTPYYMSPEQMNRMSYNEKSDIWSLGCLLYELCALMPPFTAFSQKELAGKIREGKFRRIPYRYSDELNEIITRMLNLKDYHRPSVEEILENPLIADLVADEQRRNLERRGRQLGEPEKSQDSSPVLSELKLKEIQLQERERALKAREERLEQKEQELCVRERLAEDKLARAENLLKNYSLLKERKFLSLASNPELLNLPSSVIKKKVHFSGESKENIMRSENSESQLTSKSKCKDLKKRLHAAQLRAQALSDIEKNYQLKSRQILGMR", "settings": "at 0.1 µM"}, "[5]": {"target": "T3, Serine/threonine-protein kinase Nek2 (Homo sapiens)", "settings": "at 1 µM"}, "[6]": {"target": "Serine/threonine-protein kinase Nek6 (Homo sapiens) (UniProt Q9HC98)", "sequence (Q9HC98 whole entry)": "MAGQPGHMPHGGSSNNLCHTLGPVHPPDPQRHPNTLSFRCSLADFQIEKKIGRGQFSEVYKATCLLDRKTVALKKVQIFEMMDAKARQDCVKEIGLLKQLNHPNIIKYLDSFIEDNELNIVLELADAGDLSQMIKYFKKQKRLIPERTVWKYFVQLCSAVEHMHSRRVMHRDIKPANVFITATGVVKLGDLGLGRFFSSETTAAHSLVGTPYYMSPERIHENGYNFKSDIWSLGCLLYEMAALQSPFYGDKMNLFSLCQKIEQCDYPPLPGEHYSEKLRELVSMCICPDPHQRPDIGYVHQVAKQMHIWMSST", "settings": "at 0.1 µM"}, "[7]": {"target": "Serine/threonine-protein kinase Nek6 (Homo sapiens) (UniProt Q9HC98)", "settings": "at 1 µM"}, "[8]": {"target": "Serine/threonine-protein kinase Nek7 (Homo sapiens) (UniProt Q8TDX7)", "sequence (Q8TDX7 whole entry, looked up)": "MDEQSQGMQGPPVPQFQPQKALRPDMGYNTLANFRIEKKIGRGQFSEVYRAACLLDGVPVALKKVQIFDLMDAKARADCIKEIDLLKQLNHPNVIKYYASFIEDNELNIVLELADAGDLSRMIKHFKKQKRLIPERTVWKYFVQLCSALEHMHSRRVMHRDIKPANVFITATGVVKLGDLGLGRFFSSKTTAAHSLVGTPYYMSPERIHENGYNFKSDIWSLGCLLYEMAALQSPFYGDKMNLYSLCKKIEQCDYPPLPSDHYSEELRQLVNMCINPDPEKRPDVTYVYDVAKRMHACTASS", "settings": "at 0.1 µM"}, "[9]": {"target": "Serine/threonine-protein kinase Nek7 (Homo sapiens) (UniProt Q8TDX7)", "settings": "at 1 µM"}, "[10]": {"target": "T4, Serine/threonine-protein kinase Nek9 (Homo sapiens) (UniProt Q8TD19)", "T4 sequence (whole entry)": "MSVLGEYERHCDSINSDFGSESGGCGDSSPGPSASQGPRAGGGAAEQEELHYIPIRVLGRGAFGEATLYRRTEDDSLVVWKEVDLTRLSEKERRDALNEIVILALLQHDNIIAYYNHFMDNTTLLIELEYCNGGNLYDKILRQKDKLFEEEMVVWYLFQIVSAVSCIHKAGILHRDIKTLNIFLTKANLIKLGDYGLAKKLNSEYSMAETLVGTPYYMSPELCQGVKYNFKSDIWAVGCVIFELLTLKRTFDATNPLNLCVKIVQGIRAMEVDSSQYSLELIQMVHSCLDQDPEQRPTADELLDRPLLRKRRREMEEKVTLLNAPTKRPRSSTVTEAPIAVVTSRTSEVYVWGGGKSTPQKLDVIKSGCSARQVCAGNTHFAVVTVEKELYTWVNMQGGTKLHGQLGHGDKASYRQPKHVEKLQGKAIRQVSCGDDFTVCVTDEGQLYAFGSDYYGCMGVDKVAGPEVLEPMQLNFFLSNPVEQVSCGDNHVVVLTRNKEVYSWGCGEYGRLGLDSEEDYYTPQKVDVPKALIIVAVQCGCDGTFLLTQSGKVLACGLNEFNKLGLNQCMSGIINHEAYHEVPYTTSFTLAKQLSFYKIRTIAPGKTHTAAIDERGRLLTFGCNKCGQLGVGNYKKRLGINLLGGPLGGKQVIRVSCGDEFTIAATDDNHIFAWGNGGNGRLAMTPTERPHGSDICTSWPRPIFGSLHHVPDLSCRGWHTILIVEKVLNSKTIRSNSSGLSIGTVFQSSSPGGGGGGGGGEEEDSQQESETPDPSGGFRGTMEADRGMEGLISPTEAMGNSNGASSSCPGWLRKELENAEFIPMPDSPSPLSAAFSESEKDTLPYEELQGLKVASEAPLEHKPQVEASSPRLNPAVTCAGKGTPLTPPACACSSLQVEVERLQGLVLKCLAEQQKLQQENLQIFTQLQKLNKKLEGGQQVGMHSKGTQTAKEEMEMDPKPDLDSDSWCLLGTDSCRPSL", "settings": "at 0.1 µM"}}, "data": [{"smiles": "COc1cc(/C=N/Nc2ncnc3c2cnn3C(C)C)ccc1O", "values": [{"measurement": "inhibition", "setting": "[1]", "result": 1.92, "unit": "%"}, {"measurement": "inhibition", "setting": "[2]", "result": 2.42, "unit": "%"}, {"measurement": "inhibition", "setting": "[3]", "result": 10.4, "unit": "%"}, {"measurement": "inhibition", "setting": "[4]", "result": 2.62, "unit": "%"}, {"measurement": "inhibition", "setting": "[5]", "result": 6.4, "unit": "%"}, {"measurement": "inhibition", "setting": "[6]", "result": 2.57, "unit": "%"}, {"measurement": "inhibition", "setting": "[7]", "result": 1.52, "unit": "%"}, {"measurement": "inhibition", "setting": "[8]", "result": 5.39, "unit": "%"}, {"measurement": "inhibition", "setting": "[9]", "result": 2.72, "unit": "%"}, {"measurement": "inhibition", "setting": "[10]", "result": -0.27, "unit": "%"}]}]}
